Screening results (PubChem BioAssay)
MRP1 act = activates MRP-1; H69AR cells + doxorubicin, viability rescue, CellTiter-Glo; viability increase, % at 10 µM; 140,000 compounds, 0.61% hits;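 active = viability gain under doxorubicin at or above a set limit, the compound median plus 3 SD, cut at about 4.7% in these data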;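 note: MRP-1 overexpressing cells given doxorubicin 25 µM after compound pretreatment; 18-22 h compound pretreatment then 72 h with doxorubicin before readout; 0% = doxorubicin-only wells and 100% = vehicle-treated cells without doxorubicin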
Phagocytosis inh = inhibitors of macrophage phagocytosis. J774A.1 macrophage IgG-bead phagocytosis, imaging. inhibition, % at 5 µM. 110,000 compounds, 0.07% hits;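 active = inhibition above the mean of the plate negative controls plus 5 SD, cut at about 13% in these data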;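 note: phagocytic index as fraction of beads internalized from green versus red external bead signal; plate controls were DMSO negative control for no effect and cytochalasin-D positive control for full effect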
sEH inhibitor = inhibitors of human soluble epoxide hydrolase; inhibition, % at 2 µM; AID 707; recombinant human sEH enzymatic activity assay; P34913; 91,000 compounds, 0.34% hits; in the data active = inhibition above about 80%
Target sequence (P34913 whole entry, looked up): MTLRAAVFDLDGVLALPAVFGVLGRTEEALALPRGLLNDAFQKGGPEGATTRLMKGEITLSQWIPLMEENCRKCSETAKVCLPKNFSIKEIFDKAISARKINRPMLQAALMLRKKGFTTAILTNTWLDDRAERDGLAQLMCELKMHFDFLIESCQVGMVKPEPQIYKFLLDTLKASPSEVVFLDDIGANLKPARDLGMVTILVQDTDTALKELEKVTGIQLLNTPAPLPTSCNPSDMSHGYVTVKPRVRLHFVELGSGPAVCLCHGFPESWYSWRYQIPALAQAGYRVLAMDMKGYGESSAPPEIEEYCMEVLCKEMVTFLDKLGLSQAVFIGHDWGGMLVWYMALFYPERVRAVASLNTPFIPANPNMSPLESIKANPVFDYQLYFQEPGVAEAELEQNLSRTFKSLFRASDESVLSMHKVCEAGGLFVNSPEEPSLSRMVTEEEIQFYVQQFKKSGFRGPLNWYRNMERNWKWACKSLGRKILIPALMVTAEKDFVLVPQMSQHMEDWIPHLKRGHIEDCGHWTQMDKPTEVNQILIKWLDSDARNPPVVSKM
SDO1 yeast rescue = restores growth of sdo1-depleted yeast; 140,000 compounds, 0.21% hits; AID 817; z-score at 10 µM; S. cerevisiae sdo1-depleted JHY4D growth rescue, OD600 30 h; active compounds read high; pdr5 snq2 efflux-pump mutant strain;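 active = z-score above 3 at both the 24 hr and the 30 hr optical density reads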;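 note: z-score against mean and SD of all compound wells on the same plate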
sEH act = activators of human soluble epoxide hydrolase | purified human sEH enzymatic activity, activator screen | P34913 | 91,000 compounds, 0.04% hits | activation, % at 2 µM; in the data active = activation above about 37%
MRP reversal = compounds reversing MRP-mediated drug resistance; differential viability (reversal), % at 10 µM; 85,000 compounds, 0.04% hits; H69AR cells + 2 uM doxorubicin, CellTiter-Glo, 72 h;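 active = viability drop by adding the cancer drug above about 55%, with treated viability meeting a 40% cutoff, limit read from the data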;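 note: viability without doxorubicin minus viability with 2 µM doxorubicin for each compound; larger differential means the compound sensitizes cells more to doxorubicin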
* hit, by the source's call; nt = no result shown. In the library only some 1% were active in any assay of this set; here they are far more common.

SMILES	MRP1 act	Phagocytosis inh	sEH inhibitor	SDO1 yeast rescue	sEH act	MRP reversal
O=C1NC2CCCCC2NC1CC(=O)N1CCN(c2ccccc2)CC1 (stereo unspecified)	nt	nt	0	nt	1	3
COc1ccc(C(=S)N2CCOCC2)cc1OS(=O)(=O)c1ccccc1[N+](=O)[O-]	-4	-4	nt	-0.01	nt	nt
CC(C)c1onc(C(=O)NCc2ccccc2)c1[N+](=O)[O-]	-4	-5	nt	1.2	nt	nt
O=C(NCC1CCCC(CNC(=O)N2CCc3ccccc32)C1)N1CCc2ccccc21 (stereo unspecified)	-5	-1	92*	-1.6	-92	nt
COc1cc(OC)cc(-c2nnc(SCC(=O)N3CCCCC3)o2)c1	0	0	nt	-1.3	nt	-1
C/C(=N\Nc1cc(Cl)nc(C)n1)c1ccc(Cl)c(Cl)c1	-1	-1	nt	-1.2	nt	nt
Cc1cccc(CN2C(=O)N/C(=C/c3cc(C)n(-c4cc(C)ccn4)c3C)C2=O)c1	1	nt	10	0.29	-8	nt
CN1CCN(c2c3c(c(C#N)c4nc5ccccc5n24)CCCC3)CC1	nt	nt	nt	nt	nt	38
Cc1ccc(C)c(N2CCN(C(=O)c3ccc4nc(-c5ccco5)c(-c5ccco5)nc4c3)CC2)c1	9.9*	-2	12	-0.4	-9	1
O=C(NC(=S)Nc1ccccn1)c1cc(-c2ccccc2)nc2ccccc12	7.5*	-4	nt	-1.1	nt	nt
CCC(C)NC(=O)NC1C(NC(=O)NC(C)CC)N(C)C(=O)N1C (stereo unspecified)	-3	-3	6	1.1	-7	nt
Cc1ccccc1N=C(NOCc1ccc(Cl)cc1Cl)c1nonc1N	1	2	-6	-1.7	6	0
O=C(c1cccs1)N1CCN(Cc2ccccc2[N+](=O)[O-])CC1	-1	-7	nt	-0.7	nt	nt
O=C(c1ccccc1[N+](=O)[O-])N1CCC(Cc2ccccc2)CC1	1	nt	-16	-0.95	14	nt
CCCCOc1ccc(C(C)NC(=O)C2CCCN(S(=O)(=O)CCC)C2)cc1 (stereo unspecified)	-3	-1	nt	-0.35	nt	nt
COc1cc(/C=N/NC(=S)Nc2cccc(C(=O)O)c2)cc(OC)c1OC	4.8*	nt	nt	0.65	nt	nt
O=C(Cn1c(=O)oc2cc(S(=O)(=O)N3CCCC3)ccc21)NCc1ccccn1	5.3*	1	nt	1.6	nt	2
Cc1onc(-c2ccccc2Cl)c1C(=O)Nc1nnc(-c2ccc(Br)cc2)s1	7.2*	0	18	-0.9	-16	-8
O=C(Nc1cccnc1)C1CC(c2ccc(Cl)c(Cl)c2)=NO1 (stereo unspecified)	6.0*	0	-13	-0.34	11	13
CCCCCn1c(CN2CCCCC2C)nc2c1c(=O)n(C)c(=O)n2C (stereo unspecified)	6.0*	nt	-1	-0.57	3	-2
Cc1ccc(/C=C2\SC(=S)N(CCC(=O)NNS(=O)(=O)c3ccc(C)cc3)C2=O)cc1	5.7*	nt	nt	-0.71	nt	nt
Cc1cccc(NS(=O)(=O)c2cc(C(=O)OC(C)C(=O)NCc3ccc4c(c3)OCO4)ccc2C)c1 (stereo unspecified)	4.8*	-11	nt	-0.11	nt	nt
O=C(Nc1ccc(N2CCOCC2)cc1)Nc1ccc(Cl)c(Cl)c1	-1	1	82*	-2.5	-82	-18
N#C/C(=N\Nc1ccc(S(=O)(=O)N2CCCCC2)cc1)C(N)=S	-2	nt	nt	1.4	nt	nt
Cc1ccc(CC2SC(=Nc3ccccc3)N(c3ccccc3)C2=O)cc1 (stereo unspecified)	5.7*	-4	nt	-0.58	nt	nt
SMILES	MRP1 act	Phagocytosis inh	sEH inhibitor	SDO1 yeast rescue	sEH act	MRP reversal
COc1ccccc1N1CCN(C(=O)c2ccc3[nH]c4c(c3c2)CC(C)CC4)CC1 (stereo unspecified)	-4	-2	nt	-0.27	nt	nt
O=C(c1ccco1)N1CCN=C1SCc1ccc(F)cc1	6.0*	-1	nt	0.24	nt	23
N#C/C(C(=O)NCc1ccco1)=C1/SC(Cc2ccc(Cl)cc2)C(=O)N1c1ccccc1 (stereo unspecified)	-1	nt	-12	-0.64	12	44
CCOC(=O)Nc1ccc2c(c1)N(C(=O)OC)c1ccccc1CC2	-2	0	-44	-1.7	41*	nt
Cc1cc(NC(=O)CSc2nnc(-c3ccoc3C)o2)no1	-2	0	5	-0.01	-5	0
Cc1c(OCC(=O)OC(C)(C)C)ccc2c3c(c(=O)oc12)CCC3	5.1*	-1	2	-0.19	-3	-10
O=C(NC(=S)Nc1ccccc1)c1csnn1	-3	0	-10	0.84	7	nt
COc1ccc(NC(=O)CC2C(=O)N(c3ccc(F)cc3)C(=S)N2NC(=O)c2ccccc2)cc1 (stereo unspecified)	6.4*	-8	nt	0.53	nt	nt
CN1CCN(C(=O)CSc2ccc(C(F)(F)F)cc2[N+](=O)[O-])CC1	0	-7	nt	0.91	nt	nt
CCOC(=O)c1cc(-c2ccccc2)sc1NC(=O)C(C)Sc1nnc(N)s1 (stereo unspecified)	11*	-14	nt	-1.4	nt	nt
O=C(c1ccc(S(=O)(=O)N2CCOCC2)cc1)N1CCc2ccccc2C1	-3	0	10	0.11	-8	-8
COc1ccc(CCN2C(=O)C3C4CC(C5C(C(=O)N/N=C\c6ccc(Cl)cc6)=NOC45)C3C2=O)cc1OC (stereo unspecified)	0	-1	94*	-0.56	-94	-1
CCN(CC)S(=O)(=O)c1ccc(N=NC2=C(O)CCCC2=O)cc1	-3	-7	nt	-0.16	nt	nt
CCN(C(=O)c1cc2cc3ccc(C)cc3nc2o1)c1ccc(OC)cc1	6.6*	-1	-12	-1.7	16	-1
COc1ccc(NC(=O)COC(=O)c2c3c(nc4ccccc24)CCCC3)cc1Cl	5.3*	nt	27	-2.1	-29	nt
Cc1onc(-c2c(F)cccc2Cl)c1C(=O)Nc1nnc(C2CC2)s1	0	-1	10	0.03	-12	-4
CCC(Sc1nc(-c2ccccc2)c(C#N)c(=O)[nH]1)C(=O)Nc1cc(C)on1 (stereo unspecified)	11*	0	nt	1.1	nt	-5
COc1ccc(N2CC(C)Cn3c2nc2c3c(=O)[nH]c(=O)n2C)cc1 (stereo unspecified)	-2	0	-4	0.2	2	-17
O=C(Nc1ccc(Cl)c(Cl)c1)N1CCSCC1	0	nt	82*	-1.1	-82	8
CC(=O)NC(=S)Nc1ccc(NC(=O)COc2ccc(Cl)cc2Cl)cc1	0	nt	82*	-1.3	-82	nt
COc1ccc(/C=C2/SC(=S)N(CCC(=O)O)C2=O)cc1	-4	nt	-9	0.21	6	nt
CCCc1nnc(N2C(=O)c3cccc4cccc(c34)C2=O)s1	-4	0	-11	-0.71	12	-21
O=C(O)c1ccc(CSc2ncn[nH]2)cc1	-2	-1	-3	1.3	4	21
COc1ccc(CN(C)C2c3ccccc3-c3ccccc32)cc1	-4	-10	nt	0.29	nt	nt
CCCCCCCOc1ccc(-c2ccc(C#N)cn2)cc1	5.1*	nt	nt	-0.12	nt	nt
Cc1ccc(OCc2nc(-c3ccc(Cl)cc3)n[nH]2)cc1	5.4*	0	18	-2	-14	8
COc1ccc(CNC(=O)/C=C/c2cc3c(cc2Br)OCO3)cc1	-1	-2	86*	-1.1	-86	nt
Cn1c(=O)c2c(nc(CN3CCN(c4ccccc4)CC3)n2Cc2c(F)cccc2Cl)n(C)c1=O	-5	0	-15	2	15	60*
CCCCn1c(CNC(=O)C23CC4CC(CC(C4)C2)C3)nnc1SC(C)CC (stereo unspecified)	-2	-8	nt	0.14	nt	nt
COC(=O)c1ccc(/C=C/C(=O)c2ccc(OC)c(OC)c2)cc1	-2	nt	5	-0.73	-2	nt
